CYP2C19 act: cytochrome P450 2C19 (human) activation. P33261. recombinant CYP2C19, luciferin-H EGE luminescence; active compounds read high; 0 = fully inhibited enzyme, 1 = untreated enzyme. activation factor at 5 µM. 96,000 tested, under 10 active;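 active = activation factor of at least 2 at 5 µM in the primary screen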;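 also: 0 = wells with 2.5 mM tranylcypromine and 1 = vehicle-only wells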
Target sequence (P33261 whole entry, looked up): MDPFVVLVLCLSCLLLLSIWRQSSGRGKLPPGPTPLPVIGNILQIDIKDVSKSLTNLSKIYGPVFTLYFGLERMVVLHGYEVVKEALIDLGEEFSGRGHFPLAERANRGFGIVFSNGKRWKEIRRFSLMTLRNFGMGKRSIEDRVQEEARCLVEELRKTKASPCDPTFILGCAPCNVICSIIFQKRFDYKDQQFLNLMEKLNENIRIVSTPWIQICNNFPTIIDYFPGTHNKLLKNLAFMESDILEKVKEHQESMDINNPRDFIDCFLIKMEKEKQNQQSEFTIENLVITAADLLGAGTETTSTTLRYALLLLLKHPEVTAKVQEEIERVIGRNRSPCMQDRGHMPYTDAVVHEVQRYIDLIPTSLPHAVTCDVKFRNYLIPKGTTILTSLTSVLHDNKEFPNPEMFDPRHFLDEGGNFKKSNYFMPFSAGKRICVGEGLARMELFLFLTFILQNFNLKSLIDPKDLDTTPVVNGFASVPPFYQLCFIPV
CYP2C9 inh: inhibitors of human CYP2C9. P11712. CYP2C9 Supersomes, luciferin-H conversion, luminescence. inhibition, % at 5 µM. actives 20% (n = 96,000). AID 777;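 active = blocking of liver enzyme CYP2C9 beyond about 50% at 5 µM, limit read from the data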
sEH inhibitor: blocks human soluble epoxide hydrolase activity | recombinant human sEH enzymatic activity assay | AID 707 | actives 0.34% (n = 91,000) | inhibition, % at 2 µM; in the data active = inhibition above about 80%
sEH activator: increases human soluble epoxide hydrolase activity. activation, % at 2 µM. purified human sEH enzymatic activity, activator screen. P34913. AID 717. actives 0.04% (n = 91,000); in the data active = activation above about 37%
CYP2C9 act: increases human cytochrome P450 2C9 activity. activation factor at 5 µM. P11712. recombinant CYP2C9, luciferin-H conversion, luminescence; active compounds read high; factor 1 = untreated enzyme, 0 = blocked. actives 1.4% (n = 96,000);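 active = activation factor of 2 or more for CYP2C9 at a 5 µM dose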;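 also: 0 = sulfaphenazole-blocked wells and 1 = vehicle-only wells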
CYP2C19 inhib: blocks human cytochrome P450 2C19; P33261; CYP2C19 Supersomes, luciferin-H EGE luminescence, 30 min; inhibition, % at 5 µM; actives 21% (n = 96,000); AID 778;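 active = CYP2C19 inhibition above a set limit at 5 µM in the primary screen, cut at about 50% in these data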;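 also: plate controls were negative control wells for no effect and 2.5 mM tranylcypromine positive control for full effect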
Numbers without * were called inactive. Rows were chosen to be rich in hits. Some 27% of all compounds tested hit in one or more screens of this group.

Screening CCc1ccccc1NC(=O)CN(C)Cc1nc(N)nc(Nc2ccccc2C)n1 returned CYP2C19 act 0.3, CYP2C9 inh 29.5, sEH inhibitor -4.3, sEH activator 7.4, CYP2C9 act 0.7 and CYP2C19 inhib 68.1*.
Screening Cc1ccc2nc(/C(C#N)=C\c3ccc(N4CCCCC4)c([N+](=O)[O-])c3)[nH]c2c1 returned CYP2C19 act 0.4, CYP2C9 inh 59.1*, sEH inhibitor 1.6, sEH activator -0.2, CYP2C9 act 0.4 and CYP2C19 inhib 55.7*.
For CN(C(=O)OCc1ccccc1)C(CC(N)=O)C(=O)O (stereo unspecified) the results were CYP2C19 act 1, CYP2C9 inh 0.1, sEH inhibitor 1.1, sEH activator -3.5, CYP2C9 act 1 and CYP2C19 inhib -3.9.
O=C1c2ccccc2C(=O)N1CCCC(=O)N1CCc2ccccc21 was read as CYP2C19 act 0.7, CYP2C9 inh -40.8, sEH inhibitor 8.7, sEH activator -8.4, CYP2C9 act 1.4 and CYP2C19 inhib 27.5.
Screening Cn1c(SCc2ccc(Br)cc2)nnc1-c1ccncc1 returned CYP2C19 act 0.1, CYP2C9 inh 74.8*, sEH inhibitor 0.9, sEH activator -0.9, CYP2C9 act 0.3 and CYP2C19 inhib 94.2*.
`COCCNC(=O)CN(CCc1ccccc1)S(=O)(=O)c1ccc(OC)cc1` gave CYP2C19 act 0.4, CYP2C9 inh -12.1, sEH inhibitor 7.9, sEH activator -10.6, CYP2C9 act 1.1 and CYP2C19 inhib 59.7*.
For C#CCn1c(S(=O)(=O)Cc2ccc(C)cc2)nc(-c2ccccc2)c1-c1ccccc1 the results were CYP2C19 act 0.4, CYP2C9 inh 67.0*, sEH inhibitor 8.8, sEH activator -6.4, CYP2C9 act 0.3 and CYP2C19 inhib 61.4*.
`CCOC(=O)c1c(NC(=O)CSc2nnc(-c3ccccc3)n2CC)sc(C(C)=O)c1C` gave CYP2C19 act 0.1, CYP2C9 inh 97.3*, sEH inhibitor 3.8, sEH activator -4.3, CYP2C9 act 0 and CYP2C19 inhib 89.7*.
`O=C(CN(C(=O)Cn1nnc(-c2cccs2)n1)c1ccc2c(c1)OCCO2)NC1CCCCC1` gave CYP2C19 act 0.4, CYP2C9 inh 99.1*, sEH inhibitor -7.3, sEH activator 5.4, CYP2C9 act 0 and CYP2C19 inhib 59.6*.
For CC(C)Cc1nc(N2CCOCC2)c(C#N)c2c1COC(C)(C)C2 the results were CYP2C19 act 0.1, CYP2C9 inh 67.6*, sEH inhibitor 4.1, sEH activator -2.5, CYP2C9 act 0.3 and CYP2C19 inhib 85.2*.
COc1cc(OC)c(NS(=O)(=O)c2coc(C(N)=O)c2)cc1Cl was read as CYP2C19 act 0, CYP2C9 inh 17.3, CYP2C9 act 0.8 and CYP2C19 inhib 96.3*.
`CC(C)C(c1nnnn1Cc1ccccc1)N1CCc2ccccc2C1` (stereo unspecified) gave CYP2C19 act 0.6, CYP2C9 inh 53.1*, CYP2C9 act 0.5 and CYP2C19 inhib 38.6.
`Cc1nnc(NC(=O)COc2ccc3c(C)cc(=O)oc3c2)s1` gave CYP2C19 act 0.7, CYP2C9 inh 73.4*, sEH inhibitor -9.1, sEH activator 10.4, CYP2C9 act 0.3 and CYP2C19 inhib 27.1.
Screening CCn1c(SCc2cc(=O)[nH]c3ccccc23)nc2c1c(=O)n(C)c(=O)n2C returned sEH inhibitor -7.8 and sEH activator 5.6.
Screening CN(CCCC(=O)Nc1ccncc1)S(=O)(=O)c1ccc(Cl)cc1 returned CYP2C19 act 0, CYP2C9 inh 98.7*, sEH inhibitor 0.5, sEH activator -2.5, CYP2C9 act 0 and CYP2C19 inhib 98.2*.
`CC12CCC(C(=O)Nc3cc(Cl)ccc3Cl)(C/C1=N\O)C2(C)C` (stereo unspecified) gave CYP2C19 act 0.7, CYP2C9 inh -205.8, sEH inhibitor 0.8, sEH activator -0.3, CYP2C9 act 3.1* and CYP2C19 inhib 25.5.
`O=C(c1ccc(F)cc1)n1ccc(-c2cnc(-c3ccccc3)s2)n1` gave CYP2C19 act 1, CYP2C9 inh -15.1, sEH inhibitor -2.0, sEH activator 0.6, CYP2C9 act 1.2 and CYP2C19 inhib 0.2.
For O=C(CN1CCOCC1)Nc1ncccn1 the results were CYP2C19 act 0.9, CYP2C9 inh -8.1, sEH inhibitor -11.0, sEH activator 9.0, CYP2C9 act 1.1 and CYP2C19 inhib 9.4.
O=C(NC(=O)c1ccncc1)NC(c1ccccc1)c1ccccc1 was read as CYP2C19 act 0.7, CYP2C9 inh 34.0, sEH inhibitor -13.8, sEH activator 13.7, CYP2C9 act 0.7 and CYP2C19 inhib 33.6.
`CCOc1ccc(NC(=O)CNC(=O)c2cn(-c3ccccc3OC)c(=O)c3ccccc23)cc1` gave CYP2C19 act 0.1, CYP2C9 inh 87.8*, sEH inhibitor -4.0, sEH activator 6.3, CYP2C9 act 0.1 and CYP2C19 inhib 85.8*.
For CCN(CC)C(=O)CSc1nnc(-c2cccs2)n1Cc1ccco1 the results were CYP2C19 act 1, CYP2C9 inh 9.6, sEH inhibitor 2.8, sEH activator -4.0, CYP2C9 act 0.9 and CYP2C19 inhib -0.8.
COc1ccc(/C=C/C(=O)c2sc(-c3ccccc3)nc2C)cc1 was read as CYP2C19 act 1, CYP2C9 inh 12.4, CYP2C9 act 0.9 and CYP2C19 inhib -4.9.
Cc1ccc(C(=O)O/N=C\c2ccc(N3CCCCC3)c([N+](=O)[O-])c2)cc1 was read as CYP2C19 act 0.6, CYP2C9 inh 61.1*, sEH inhibitor -6.4, sEH activator 7.3, CYP2C9 act 0.4 and CYP2C19 inhib 43.1.
Screening Cc1[nH]nc(N=CC2=C(O)CC(C)(C)CC2=O)c1-c1ccccc1 returned CYP2C19 act 1, CYP2C9 inh 35.9, sEH inhibitor 6.2, sEH activator -7.5, CYP2C9 act 0.6 and CYP2C19 inhib 3.9.
Screening O=C1CC(SC(=Nc2ccccc2)Nc2ccccc2)C(=O)N1c1cccc2ccccc12 (stereo unspecified) returned CYP2C19 act 0.9, CYP2C9 inh 16.7, sEH inhibitor 7.9, sEH activator -5.1, CYP2C9 act 0.8 and CYP2C19 inhib 10.2.
Screening CC(C)(C)c1nn(-c2ccccc2)c2[nH]c(=O)c(CNc3ccc4c(c3)OCCO4)cc12 returned CYP2C19 act 0.9, CYP2C9 inh 7.5, sEH inhibitor -18.4, sEH activator 11.8, CYP2C9 act 0.9 and CYP2C19 inhib 6.3.
C=CCOc1c2ccc(C(=O)NCc3ccc(C)cc3)cc2nn1C was read as CYP2C19 act 0.9, CYP2C9 inh -5.0, sEH inhibitor 22.5, sEH activator -21.6, CYP2C9 act 1.1 and CYP2C19 inhib 13.0.
Screening Cc1ccc(S(=O)(=O)N2CCN(C(=O)c3ccccc3)C2C(C)C)cc1 (stereo unspecified) returned CYP2C19 act 0.6, CYP2C9 inh 0.4, sEH inhibitor 0.2, sEH activator -0.2, CYP2C9 act 1 and CYP2C19 inhib 42.7.
Screening CCc1ccccc1NC(=O)N1C2CCCC1CC(NC(C)=O)C2 (stereo unspecified) returned CYP2C19 act 1, CYP2C9 inh -12.7, sEH inhibitor 5.3, sEH activator -4.0, CYP2C9 act 1.1 and CYP2C19 inhib 0.2.
Screening Cn1c(CN2CCN(c3ccc(Cl)cc3)CC2)nc2ccccc21 returned CYP2C19 act 0.4, CYP2C9 inh 14.8, sEH inhibitor -4.1, sEH activator 3.9, CYP2C9 act 0.9 and CYP2C19 inhib 64.0*.

Compound activity as filed in PubChem BioAssay.
